These results are taken from the supplement of paper PMC10646978.

± gives the standard deviation.

Settings in all cases: modulator concentration 10 µM
The test system of test [1] is RAW-Dual (murine macrophage reporter line). Kind of test: NF-kB reporter (SEAP) activity fold change vs agonist alone; higher = enhanced NF-kB activity. A digest of the protocol: (§1)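 RAW-Dual murine macrophage reporter cells were plated at 50 000 per well in 384-well plates, pin-transferred compound to 10 μM final, and pre-incubated for 1 hour at 37 °C before a PRR agonist was added and the cells incubated overnight. NF-κB activity was read from supernatant SEAP with QUANTI-Blue at 620 nm absorbance, and IRF activity from Lucia luciferase with QUANTI-Luc by luminescence. Each signal was expressed as fold change by dividing by the mean agonist-only control on the same plate. Two replicate plates were averaged, with errors obtained by propagation.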

Test [2] shares this test system. Kind of test: IRF reporter (Lucia luciferase) activity fold change vs agonist alone; higher = enhanced IRF activity. The method, boiled down: as §1
Test [3] shares this test system. The test is described as follows: viability score (confluency relative to resting cells, overnight) (fraction); higher = more viable, active = viable (0.7 or more). A digest of the protocol: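 Two confluency masks, generated with IncuCyte software over all imaged wells, were applied to IncuCyte images of RAW-Dual macrophages. The cells, in 384-well plates, had been exposed overnight to 10 μM final compound. The viability score is confluency as a fraction of resting cells, and a compound met the cutoff only with both masks above 70% of resting cells.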

[4] abbreviates: agonist: CpG ODN 1826 0.5 ug/mL.

Take `C=CCc1ccc(O)c(OC)c1`: the NF-kB reporter in test [1] (setting [4]) is 1.05 ± 0.29; in test [1] (agonist: LPS 0.1 ug/mL) it was 0.913 ± 0.095; in test [1] (agonist: MPLA […]) it was 1.14 ± 0.097. Further, the IRF reporter in test [2] (agonist: 3'3'-cGAMP 10 ug/mL) came to 0.524 ± 0.019; in test [2] (agonist: LPS 0.1 ug/mL) it was 1.05 ± 0.14; in test [2] (agonist: MPLA […]), 1.01 ± 0.12. Also, the viability score in test [3] was 0.659 (inactive).
For `CN1CCN(C(=O)C(C)(c2ccccc2)c2ccccc2)CC1`, the NF-kB reporter amounted to 0.804 ± 0.063 in test [1] (setting [4]), 1.1 ± 0.062 in test [1] (agonist: LPS 0.1 ug/mL) and 0.946 ± 0.056 in test [1] (agonist: MPLA […]). The IRF reporter in test [2] (agonist: 3'3'-cGAMP 10 ug/mL) worked out at 0.981 ± 0.039; in test [2] (agonist: LPS 0.1 ug/mL), 1.22 ± 0.13; in test [2] (agonist: MPLA […]) it was 1.08 ± 0.17. Further, the viability score in test [3] is 1 (active).
As for `Clc1ccc(Nc2nc3nonc3nc2NC2C3CC4CC(C3)CC2C4)cc1` (stereo not drawn), the NF-kB reporter was 1.15 ± 0.12 in test [1] (setting [4]), 1.15 ± 0.07 in test [1] (agonist: LPS 0.1 ug/mL) and 1.2 ± 0.096 in test [1] (agonist: MPLA […]). Further, the IRF reporter in test [2] (agonist: 3'3'-cGAMP 10 ug/mL) is 0.702 ± 0.27; in test [2] (agonist: LPS 0.1 ug/mL), 1.32 ± 0.17; in test [2] (agonist: MPLA […]), 1.15 ± 0.16. For the same molecule, the viability score in test [3] is 0.931 (active).
`CN1CCN(C2CC(=O)N(c3ccc(N4CCOCC4)cc3)C2=O)CC1` (stereo not drawn): the NF-kB reporter was 0.963 ± 0.079 in test [1] (setting [4]), 0.945 ± 0.096 in test [1] (agonist: LPS 0.1 ug/mL) and 0.864 ± 0.065 in test [1] (agonist: MPLA […]). Besides, the results for the IRF reporter in test [2] (agonist: 3'3'-cGAMP 10 ug/mL), in test [2] (agonist: LPS 0.1 ug/mL) and in test [2] (agonist: MPLA […]) were 1.01 ± 0.025, 1.37 ± 0.11 and 1.13 ± 0.29, respectively. Moreover, the viability score in test [3] was 1.01 (active).
Consider `O=C(CCCCCN1C(=O)c2cccc3cccc(c23)C1=O)NO`, for which the figures for the NF-kB reporter in test [1] (setting [4]), in test [1] (agonist: LPS 0.1 ug/mL) and in test [1] (agonist: MPLA […]) were 1.71 ± 0.32, 1.43 ± 0.12 and 4.2 ± 0.32, respectively. Besides, the IRF reporter was determined as 0.062 ± 0.0017 in test [2] (agonist: 3'3'-cGAMP 10 ug/mL), 0.581 ± 0.061 in test [2] (agonist: LPS 0.1 ug/mL) and 0.632 ± 0.12 in test [2] (agonist: MPLA […]). The viability score in test [3] was 0.536 (inactive).
For the molecule `CC1SC(c2ccccc2)NC1=O` (stereo not drawn), the NF-kB reporter in test [1] (setting [4]) is 1.04 ± 0.08; in test [1] (agonist: LPS 0.1 ug/mL) it was 1.06 ± 0.065; in test [1] (agonist: MPLA […]), 0.952 ± 0.055. In addition, the IRF reporter in test [2] (agonist: 3'3'-cGAMP 10 ug/mL) was 0.791 ± 0.026; in test [2] (agonist: LPS 0.1 ug/mL) it was 1.42 ± 0.098; in test [2] (agonist: MPLA […]), 1.2 ± 0.12. Further, the viability score in test [3] is 0.999 (active).
Consider `CN1CCC(COc2cnc(-c3cccc(Cn4nc(-c5cccc(C#N)c5)ccc4=O)c3)nc2)CC1`, for which the results for the NF-kB reporter in test [1] (setting [4]), in test [1] (agonist: LPS 0.1 ug/mL) and in test [1] (agonist: MPLA […]) were 0.884 ± 0.28, 1 ± 0.055 and 1.06 ± 0.082, respectively. The IRF reporter was 0.713 ± 0.04 in test [2] (agonist: 3'3'-cGAMP 10 ug/mL), 1.11 ± 0.14 in test [2] (agonist: LPS 0.1 ug/mL) and 1.37 ± 0.36 in test [2] (agonist: MPLA […]). Besides, in test [3], the viability score is 0.625 (inactive).
Turning to `COc1cccc(C=Nc2cccc([N+](=O)[O-])c2C)c1O`, the NF-kB reporter in test [1] (setting [4]) turned out to be 0.661 ± 0.054; in test [1] (agonist: LPS 0.1 ug/mL), 0.906 ± 0.066; in test [1] (agonist: MPLA […]) it was 0.978 ± 0.035. The results for the IRF reporter in test [2] (agonist: 3'3'-cGAMP 10 ug/mL), in test [2] (agonist: LPS 0.1 ug/mL) and in test [2] (agonist: MPLA […]) were 0.903 ± 0.077, 0.93 ± 0.088 and 0.948 ± 0.17, respectively. Besides, the viability score in test [3] is 1 (active).
With `O=C(NCCN1CCOCC1)c1ccc(Cl)cc1`, the NF-kB reporter is 1.37 ± 0.2 in test [1] (setting [4]), 1.13 ± 0.3 in test [1] (agonist: LPS 0.1 ug/mL) and 0.953 ± 0.055 in test [1] (agonist: MPLA […]). Besides, the figures for the IRF reporter in test [2] (agonist: 3'3'-cGAMP 10 ug/mL), in test [2] (agonist: LPS 0.1 ug/mL) and in test [2] (agonist: MPLA […]) were 0.95 ± 0.048, 1.26 ± 0.43 and 1.01 ± 0.078, respectively. The viability score in test [3] is 0.992 (active).
In the case of `Oc1ccccc1C=NNc1nc(-c2ccccc2)cc(-c2ccccc2)n1`, the values for the NF-kB reporter in test [1] (setting [4]), in test [1] (agonist: LPS 0.1 ug/mL) and in test [1] (agonist: MPLA […]) were 0.769 ± 0.066, 1.02 ± 0.088 and 1.03 ± 0.12, respectively. Further, the values for the IRF reporter in test [2] (agonist: 3'3'-cGAMP 10 ug/mL), in test [2] (agonist: LPS 0.1 ug/mL) and in test [2] (agonist: MPLA […]) were 1.19 ± 0.12, 1.16 ± 0.16 and 1.26 ± 0.2, respectively. For the same molecule, the viability score in test [3] was 0.987 (active).
With `CCOc1cc(CC(=O)N[C@@H](CC(C)C)c2ccccc2N2CCCCC2)ccc1C(=O)O`, the NF-kB reporter was determined as 1.24 ± 0.23 in test [1] (setting [4]), 1.11 ± 0.23 in test [1] (agonist: LPS 0.1 ug/mL) and 0.956 ± 0.055 in test [1] (agonist: MPLA […]). For the same molecule, the IRF reporter in test [2] (agonist: 3'3'-cGAMP 10 ug/mL) stood at 0.897 ± 0.039; in test [2] (agonist: LPS 0.1 ug/mL) it was 1.22 ± 0.32; in test [2] (agonist: MPLA […]), 1.26 ± 0.18. For the same molecule, the viability score in test [3] is 0.683 (inactive).
In the case of `Nc1ccccc1NC(=O)c1ccc(CNc2nccc(-c3cccnc3)n2)cc1`, the results for the NF-kB reporter in test [1] (setting [4]), in test [1] (agonist: LPS 0.1 ug/mL) and in test [1] (agonist: MPLA […]) were 2.46 ± 0.12, 1.73 ± 0.15 and 2.58 ± 0.15, respectively. Further, the IRF reporter in test [2] (agonist: 3'3'-cGAMP 10 ug/mL) is 0.0523 ± 0.0046; in test [2] (agonist: LPS 0.1 ug/mL) it was 0.16 ± 0.016; in test [2] (agonist: MPLA […]) it was 0.186 ± 0.051. Besides, the viability score in test [3] is 0.56 (inactive).
For `COC(=O)C(NC(=O)C(C)(C)C)C12CC3CC(CC(C3)C1)C2` (stereo not drawn), the NF-kB reporter was 0.96 ± 0.075 in test [1] (setting [4]), 0.892 ± 0.067 in test [1] (agonist: LPS 0.1 ug/mL) and 0.934 ± 0.094 in test [1] (agonist: MPLA […]). The IRF reporter in test [2] (agonist: 3'3'-cGAMP 10 ug/mL) came to 1.06 ± 0.058; in test [2] (agonist: LPS 0.1 ug/mL), 1.38 ± 0.23; in test [2] (agonist: MPLA […]), 1.49 ± 0.3. The viability score in test [3] was 1.02 (active).
As for `Nc1nc(NC2CC2)c2ncn([C@H]3C=C[C@@H](CO)C3)c2n1.Nc1nc(NC2CC2)c2ncn([C@H]3C=C[C@@H](CO)C3)c2n1.O=S(=O)(O)O`, the NF-kB reporter in test [1] (setting [4]) came out at 1.1 ± 0.26; in test [1] (agonist: LPS 0.1 ug/mL) it was 1.02 ± 0.057; in test [1] (agonist: MPLA […]) it was 1.04 ± 0.093. For the same molecule, the IRF reporter amounted to 0.864 ± 0.065 in test [2] (agonist: 3'3'-cGAMP 10 ug/mL), 1.2 ± 0.15 in test [2] (agonist: LPS 0.1 ug/mL) and 1.07 ± 0.12 in test [2] (agonist: MPLA […]). Also, in test [3], the viability score is 0.791 (active).
